Experimental findings from PubChem BioAssay (Tox21) are described below.

Molecules are shown by their SMILES. Several values for one entry are separate records, joined by “and”; a condition that tells them apart may be missing. Equal entries are not always repeated. Results filed as inconclusive are left out. Some structures have more than one record in an assay (separate samples or runs), and their calls can disagree. Activity calls are given as the source filed them. Unless noted, calls come from the whole dose curve; as a rule, active = well fitted curve in the direction sought with a large enough effect in the repeat runs; inconclusive = weak or mixed curves; inactive = no such curve, though single readings can be large; an effect the other way counts as inactive or inconclusive.

The nature of test [1]: qHTS assay to identify small molecule agonists of the androgen receptor (AR) signaling pathway in the presence of an antagonist - cell viability counter screen (AID 1259379). Note: nearly all actives have a fitted effect of over 25% in size. Note: potency is the fitted concentration of half-maximal effect. An outline of the steps: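 Cells: MDA-kb2 (MMTV-luc, AR and GR elements), 3,000/well, 5 hr settle. Added: nilutamide 3.0uM final, then compounds (15 conc.). Incubation: 16 hr, 37C, no CO2. Read-out: CellTiter-Fluor, 1 hr, fluorescence.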

Test [2] in a line: qHTS assay to identify small molecule agonists of the estrogen receptor beta (ER-beta) signaling pathway - cell viability counter screen (AID 1259380). Note: nearly all actives have a fitted effect of over 30% in size. Note: potency is the fitted concentration of half-maximal effect. An outline of the steps:
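HEK293T ER-beta-UAS-bla; 2% CS-FBS; 6 hr pre-plate, 16 hr cpd at 37C/5% CO2; LiveBLAzer read first, then CellTiter-Glo 30 min RT, luminescence.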

The target in test [3] is Progesterone receptor (Homo sapiens) (UniProt P06401). The experiment in a line: qHTS assay to identify small molecule agonists of the progesterone receptor (PR) signaling pathway (AID 1346784; calls by dose curve; note: nearly all actives have a fitted effect of over 30% in size; note: potency is the fitted concentration of half-maximal effect). An outline of the steps:
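Reporter assay, GripTite PR-UAS-bla HEK 293T cells: 16 hr exposure to DMSO-dissolved compounds at 37C, 5% CO2, in steroid-depleted (2% charcoal-stripped FBS) medium; beta-lactamase measured by FRET fluorescence.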
(In general: qHTS replaces the single test concentration by a dilution series.)

Test [4] has the same target. Nature of the test: qHTS assay to identify small molecule antagonists of the progesterone receptor (PR) signaling pathway (AID 1346795; active = well fitted inhibition curve with a large enough effect in the signal ratio in the repeat runs, not every such curve was filed as active; the % refers to the signal ratio; note: potency is the fitted concentration of half-maximal effect). The gist of the method: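 Stimulus R5020 at 1 nM final; cells HEK293T PR-UAS-bla; medium with 2% charcoal-stripped FBS; compound exposure 16 hr at 37C, 5% CO2; detection by FRET beta-lactamase substrate, 2 hr, room temperature.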
Test [5] can be described thus: qHTS assay to identify small molecule antagonists of the progesterone receptor (PR) signaling pathway - cell viability counter screen (AID 1346798). Note: series mostly up to about 92 µM; nearly all actives have a fitted effect of over 50% in size. The gist of the method: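 In the same plates used for the beta-lactamase readout, cell viability of compound- and R5020-treated PR-UAS-bla HEK293T cells (16 hr, 37C) was assessed by CellTiter-Glo luminescence.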
Test [6] is described as follows: qHTS assay to identify small molecule agonists of the progesterone receptor (PR) signaling pathway - cell viability counter screen (AID 1346799; calls by dose curve; note: nearly all actives have a fitted effect of over 45% in size). An outline of the steps:
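Multiplexed viability read: CellTiter-Glo luminescence, 30 min RT, following LiveBLAzer FRET measurement on PR-UAS-bla HEK293T cells exposed to compounds 16 hr.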

The nature of test [7]: qHTS assay to identify small molecule antagonists of the TGF-beta/Smad signaling pathway - cell viability counter screen (AID 1346824). Note: nearly all actives have a fitted effect of over 50% in size. An outline of the steps:
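Cytotoxicity counter-screen run in the same wells as the beta-lactamase Smad reporter read: CellTiter-Glo luminescence after 30 min at room temperature. HEK 293T SBE-bla cells had 5 hr compound exposure at 37 C with TGF-beta1 (0.25 ng/mL stock).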

Test [8] can be described thus: qHTS assay to identify small molecule agonists of the TGF-beta/Smad signaling pathway - cell viability counter screen (AID 1346829). Note: top concentration of the series differs between compounds; nearly all actives have a fitted effect of over 45% in size. An outline of the steps:
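Compound-treated SBE-bla HEK 293T cells (5 hr, 37 C) were assessed for viability with CellTiter-Glo in parallel with the reporter read.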

Test [9] is described as follows: qHTS assay to identify small molecule agonists of the TGF-beta/Smad signaling pathway (AID 1346859; active = well fitted activation curve with a large enough effect in the signal ratio in the repeat runs, not every such curve was filed as active; the % refers to the signal ratio; note: series mostly up to about 77 µM). An outline of the steps: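 Screening used HEK 293T SBE-bla cells at 4,000/well. Test agents: 5 hr, 37 C. Detection: FRET substrate, 2 hr RT, then excitation 405 nm with emissions at 460 and 530 nm.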
The nature of test [10]: Human pregnane X receptor (PXR) small molecule agonists, qHTS cell viability counter screen (AID 1346977). Note: nearly all actives have a fitted effect of over 50% in size. Note: potency is the fitted concentration of half-maximal effect. An outline of the steps:
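In each well, the PXR reporter HepG2 line was checked for viability: CellTiter-Fluor reagent added 23hr post-dosing, fluorescence read after 1hr incubation at 37C.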

The nature of test [11]: Caspase-3/7 induction in HepG2 cells by small molecules, qHTS assay (AID 1346978). Note: nearly all actives have a fitted effect of over 15% in size. The gist of the method:
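Caspase-3/7 induction was measured by Caspase-Glo 3/7 luminescence (30 min, room temperature) after a 17 hr compound exposure of wild-type HepG2 cells seeded at 2,000 per well and pre-incubated 5 hr.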

The nature of test [12]: Caspase-3/7 induction in CHO-K1 cells by small molecules, qHTS cell viability counter screen (AID 1346979). Note: nearly all actives have a fitted effect of over 35% in size. An outline of the steps:
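Following a 5hr settling period, CHO-K1 cells at 1,500 per well received DMSO-dissolved compounds. Cell viability was quantified 16hr later by CellTiter-Fluor fluorescence, measured after 1hr with reagent at 37C.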

Test [13] is described as follows: qHTS assay to identify small molecule agonists or antagonists of the thyroid stimulating hormone receptor (TSHR) signaling pathway - wild type cell line counter screen (AID 1259384; calls by dose curve). The gist of the method:
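Counter screen in untransfected Hek293: compounds (15-point titration, triplicate) plus phosphodiesterase inhibitor Ro20-1724 added after 18 h plating; 30 min RT. Intracellular cAMP via competitive d2/cryptate immunoassay, 1 h incubation.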

For test [14], the target named is Thyrotropin receptor (Homo sapiens) (UniProt P16473). The experiment in a line: qHTS assay to identify small molecule antagonists of the thyroid stimulating hormone receptor (TSHR) signaling pathway (AID 1259385; calls by dose curve; note: nearly all actives have a fitted effect of over 20% in size). An outline of the steps:
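Antagonist mode: compound-treated TSHR-expressing HEK293 cells were stimulated with 1.5 ng/mL TSH (final) in presence of Ro20-1724 for 30 min at RT. HTRF cAMP detection after 1 h; each compound tested at 15 concentrations, triplicate.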

Test [15] has as its target Thyrotropin-releasing hormone receptor (Homo sapiens) (UniProt P34981). The experiment in a line: qHTS assay to identify small molecule antagonists of the thyrotropin-releasing hormone receptor (TRHR) signaling pathway (AID 1346877; active = well fitted inhibition curve with a large enough effect in the repeat runs, not every such curve was filed as active; note: series mostly up to about 51 µM). The gist of the method: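 Intracellular calcium fluorescence, read kinetically every second over 3 min, reports TRH-evoked signalling in HEK293 cells carrying TRHR. Test compounds were added 5 min ahead of a 1 nM TRH challenge.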

The target is the same in test [16]. Nature of the test: qHTS assay to identify small molecule agonists of the thyrotropin-releasing hormone receptor (TRHR) signaling pathway (AID 1346891; calls by dose curve; note: series mostly up to about 58 µM). An outline of the steps:
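Readout was intracellular calcium fluorescence in TRHR-Hek293 cells. Cells were incubated 18 h, dye-loaded 2 h at 37 °C, and treated with compound in agonist mode.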

A short description of test [17]: qHTS assay to identify small molecule agonists of the estrogen receptor alpha (ER-alpha) signaling pathway in the presence of an antagonist - cell viability counter screen (AID 1259386).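 Note: series mostly up to about 92 µM; cells exposed to compounds for 22 h at 37 °C before the viability read; nearly all actives have a fitted effect of over 30% in size.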 An outline of the steps: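 VM7Luc4E2, stripped-serum pre-culture 5 d; 24hr plating; +ICI-182,780 10.0nM final; cpds 15 conc, 22hr, 37C/5% CO2; CellTiter-Fluor added at 21hr, fluorescence 1hr later.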
% is set by controls: 0 for no effect and ±100 for the full control effect.

Chain of Thyrotropin receptor (Homo sapiens) (P16473 whole entry, looked up): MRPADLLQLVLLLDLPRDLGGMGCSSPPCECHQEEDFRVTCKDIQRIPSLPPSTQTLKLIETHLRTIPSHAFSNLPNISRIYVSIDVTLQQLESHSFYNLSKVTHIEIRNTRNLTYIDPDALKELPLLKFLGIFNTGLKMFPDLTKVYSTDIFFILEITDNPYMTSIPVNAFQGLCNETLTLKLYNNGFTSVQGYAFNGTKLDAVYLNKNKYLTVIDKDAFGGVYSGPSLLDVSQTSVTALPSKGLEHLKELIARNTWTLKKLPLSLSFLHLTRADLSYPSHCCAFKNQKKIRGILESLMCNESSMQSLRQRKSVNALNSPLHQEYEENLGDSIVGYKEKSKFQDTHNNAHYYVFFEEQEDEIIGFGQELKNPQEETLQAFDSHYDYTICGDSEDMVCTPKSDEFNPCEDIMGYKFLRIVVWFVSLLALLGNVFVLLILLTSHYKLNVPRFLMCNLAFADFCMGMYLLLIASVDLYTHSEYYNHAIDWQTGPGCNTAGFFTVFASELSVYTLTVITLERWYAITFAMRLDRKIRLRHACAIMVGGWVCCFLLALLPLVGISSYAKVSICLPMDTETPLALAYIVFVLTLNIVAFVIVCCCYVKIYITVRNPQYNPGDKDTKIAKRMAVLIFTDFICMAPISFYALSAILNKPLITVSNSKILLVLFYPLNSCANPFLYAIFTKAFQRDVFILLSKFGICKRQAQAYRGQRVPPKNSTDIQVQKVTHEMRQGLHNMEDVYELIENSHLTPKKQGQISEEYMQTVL
Chain of Thyrotropin-releasing hormone receptor (Homo sapiens) (P34981 whole entry, looked up): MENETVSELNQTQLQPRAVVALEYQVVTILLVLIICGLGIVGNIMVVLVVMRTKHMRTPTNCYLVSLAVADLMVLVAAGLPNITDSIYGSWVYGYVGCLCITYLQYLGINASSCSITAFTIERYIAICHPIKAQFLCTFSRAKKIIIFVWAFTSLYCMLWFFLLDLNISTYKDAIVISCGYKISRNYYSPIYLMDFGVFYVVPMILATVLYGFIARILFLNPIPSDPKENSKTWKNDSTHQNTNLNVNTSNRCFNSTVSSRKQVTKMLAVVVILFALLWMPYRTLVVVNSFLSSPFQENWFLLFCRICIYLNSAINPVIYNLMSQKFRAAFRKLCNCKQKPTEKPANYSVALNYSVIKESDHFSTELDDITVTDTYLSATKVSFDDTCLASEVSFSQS
Chain of Progesterone receptor (Homo sapiens) (P06401 whole entry, looked up): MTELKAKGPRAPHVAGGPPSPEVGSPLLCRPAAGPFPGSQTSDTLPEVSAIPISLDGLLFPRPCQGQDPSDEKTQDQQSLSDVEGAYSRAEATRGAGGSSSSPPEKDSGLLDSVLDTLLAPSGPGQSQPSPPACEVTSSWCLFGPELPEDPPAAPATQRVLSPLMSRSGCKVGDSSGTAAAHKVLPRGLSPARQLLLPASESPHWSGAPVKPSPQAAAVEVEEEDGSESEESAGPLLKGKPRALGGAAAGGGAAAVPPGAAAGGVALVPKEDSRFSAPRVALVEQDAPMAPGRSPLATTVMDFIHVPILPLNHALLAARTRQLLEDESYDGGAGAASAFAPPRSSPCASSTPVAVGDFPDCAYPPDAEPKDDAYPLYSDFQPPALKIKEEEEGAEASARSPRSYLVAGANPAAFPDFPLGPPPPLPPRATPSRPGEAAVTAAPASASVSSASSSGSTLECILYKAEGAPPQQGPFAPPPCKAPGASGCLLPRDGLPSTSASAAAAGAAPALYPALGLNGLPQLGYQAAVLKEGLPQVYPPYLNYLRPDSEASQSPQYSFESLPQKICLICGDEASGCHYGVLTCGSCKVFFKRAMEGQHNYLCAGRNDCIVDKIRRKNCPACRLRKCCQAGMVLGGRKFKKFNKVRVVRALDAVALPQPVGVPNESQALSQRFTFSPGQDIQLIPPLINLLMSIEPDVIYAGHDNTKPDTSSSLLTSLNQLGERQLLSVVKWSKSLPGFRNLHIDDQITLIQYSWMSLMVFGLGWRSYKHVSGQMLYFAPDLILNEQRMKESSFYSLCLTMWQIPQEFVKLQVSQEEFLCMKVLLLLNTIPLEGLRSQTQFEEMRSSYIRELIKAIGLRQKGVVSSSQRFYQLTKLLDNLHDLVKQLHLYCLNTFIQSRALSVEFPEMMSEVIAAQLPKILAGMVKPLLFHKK

As for `CC(=O)O`, the Potency entry in [1], in [2], in test [4], in test [5], in test [6] and in [7] was “inactive” throughout. Besides, the Potency result in test [8], in test [9], in test [10], in test [11] and in test [12] was “inactive” throughout. The Potency entry in test [3] was “inactive and 392 nM (active)”.
For the compound `CCCn1cc[n+](C)c1`, the Potency result in test [1], in test [2], in test [13], in test [14], in [3] and in test [4] was “inactive” each time. Moreover, the Potency entry in test [5], in test [6], in [7], in test [8], in test [9] and in test [15] was “inactive” throughout. The Potency entry in [16], in [10], in test [11] and in [12] was “inactive” each time.
For the compound `O=C(O)COc1ccc(Cl)cc1Cl`, the Potency result in [1], in test [2], in test [3], in [4], in [5] and in [6] was “inactive” throughout. For the same compound, the Potency result in test [7], in test [8], in [9], in [10], in [11] and in test [12] was “inactive” throughout.
Consider `CCCCCCn1cc[n+](C)c1`, for which the results for the Potency in test [1] and in test [10] were 50.5 µM (active) [middle of 6 runs] and 13.9 µM (active), respectively. Moreover, the Potency entry in test [2], in test [17], in test [3], in test [4], in test [5] and in test [6] was “inactive” in each case. For the same compound, the Potency result in test [7], in test [8], in [9], in test [11] and in [12] was “inactive” each time.
Take `O=[N+]([O-])c1ccccc1O`: the Potency entry in test [1], in test [2], in test [3], in test [4], in test [5] and in test [6] was “inactive” in each case. Besides, the Potency entry in test [7], in [8], in test [9], in test [15], in test [16] and in [10] was “inactive” in each case. Besides, the Potency entry in test [11] and in test [12] was “inactive” each time.
As to `CCCCn1cc[n+](C)c1`, the Potency result in test [1], in test [2], in test [5], in test [6], in [7] and in test [8] was “inactive” in each case. Besides, the Potency entry in test [9], in test [10], in [11] and in [12] was “inactive” throughout.
Regarding `CCCCCCCCCCn1cc[n+](C)c1`, the Potency result in [2] was “inactive and 2.73 µM (active)”; in test [4] it was 31.4 µM (active) and 48.5 µM (active) and 27.3 µM (active); in [10], 2.76 µM (active). In addition, the Potency result in test [3], in test [5], in test [7], in test [8], in test [9] and in [11] was “inactive” each time.
With `O=C(O)c1ccccc1O`, the Potency result in test [1], in test [2], in [3], in test [4], in [5] and in test [6] was “inactive” in each case. Moreover, the Potency result in test [7], in test [8], in test [9], in [10], in test [11] and in [12] was “inactive” throughout.
For `CCCC[n+]1cccc(C)c1`, the Potency result in test [1], in [2], in [3], in [4], in test [5] and in test [6] was “inactive” throughout. Further, the Potency entry in [7], in [8], in test [9], in test [15], in test [16] and in test [10] was “inactive” throughout. Further, the Potency entry in [11] and in test [12] was “inactive” in each case.
Turning to `O=C(O)CC(O)(CC(=O)O)C(=O)O`, the Potency result in [1], in [2], in test [4], in [5], in [6] and in test [7] was “inactive” in each case. The Potency entry in test [8], in [9], in test [15], in [16], in [10] and in test [11] was “inactive” throughout. Moreover, the Potency entry in [12] was “inactive”. Moreover, the Potency entry in test [3] was “inactive and 87.8 nM (active)”.
